Hits are enriched below; roughly 4.2% of the tested compounds scored in any of these assays.
RecA splice inh – Mtb RecA intein splicing inhibition. P9WHJ3. cell-free RecA intein splicing, fluorescence. inhibition, % (test concentration not listed). 290,000 compounds, 0.75% hits; in the data active means inhibition above about 30%;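 further: 0% = vehicle wells and 100% = reference inhibitor control wells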
Target sequence (P9WHJ3 whole entry, looked up, canonical isoform): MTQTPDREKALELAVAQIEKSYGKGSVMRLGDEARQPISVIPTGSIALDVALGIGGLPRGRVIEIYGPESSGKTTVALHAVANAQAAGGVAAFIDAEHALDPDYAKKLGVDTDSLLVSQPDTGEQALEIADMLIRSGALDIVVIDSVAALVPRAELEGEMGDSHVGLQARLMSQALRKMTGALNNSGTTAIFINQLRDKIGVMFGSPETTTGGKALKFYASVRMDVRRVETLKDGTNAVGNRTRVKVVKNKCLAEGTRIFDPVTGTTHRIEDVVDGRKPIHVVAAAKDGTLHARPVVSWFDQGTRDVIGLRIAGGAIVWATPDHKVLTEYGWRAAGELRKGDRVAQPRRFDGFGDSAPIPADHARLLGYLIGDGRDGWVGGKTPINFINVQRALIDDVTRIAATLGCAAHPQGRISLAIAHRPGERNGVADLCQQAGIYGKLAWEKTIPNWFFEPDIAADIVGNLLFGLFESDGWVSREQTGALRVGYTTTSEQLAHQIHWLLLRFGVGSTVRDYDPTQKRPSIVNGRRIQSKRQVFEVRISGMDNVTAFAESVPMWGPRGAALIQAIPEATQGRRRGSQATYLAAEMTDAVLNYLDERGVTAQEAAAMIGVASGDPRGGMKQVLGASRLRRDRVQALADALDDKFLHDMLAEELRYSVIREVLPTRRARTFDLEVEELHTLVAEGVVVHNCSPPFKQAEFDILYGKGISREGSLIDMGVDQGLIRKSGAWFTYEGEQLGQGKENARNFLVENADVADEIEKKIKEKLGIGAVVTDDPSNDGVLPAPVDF
CCHF vOTU inh – CCHFV vOTU protease inhibition; Pep-AMC fluorescence; inhibition, % at 11.5 µM; 370,000 compounds, 0.55% hits; AID 651958; further: 0% = vehicle wells with enzyme and 100% = no enzyme wells
Mtb FBA inh – inhibits M. tuberculosis FBA enzyme | 360,000 compounds, 2.3% hits | purified M. tuberculosis FBA, fluorescence read-out | AID 588726 | inhibition, % at 1 µM | P9WQA3; in the data active means inhibition above about 27%;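 further: 0% = vehicle and 100% = reference inhibitor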
GDH-TPI counter – inhibits GDH-TPI coupling enzymes, artifact for Mtb FBA screen | 360,000 compounds, 1.2% hits | GDH-TPI coupled enzyme counterscreen, NADH absorbance | inhibition, % at 4.8 µM;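 further: 0% = DMSO wells and 100% = wells lacking the enzyme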
The depositor's hits bear a star; i = inactive; / = no result shown; + = active, no number; ! = not active in a repeat. Unless noted, no stated cut-off is given here; in the data, active means inhibition above about 30%; inactive means the rest.

SMILES	RecA splice inh	CCHF vOTU inh	Mtb FBA inh	GDH-TPI counter
CCOC(=O)C1CCN(C(=O)c2cc3c(=O)n4ccccc4nc3n2C)CC1	-208.5	-172.5	132.6*	15.6
CN(C)c1ccc(/C=N/n2c(-c3ccccc3Br)n[nH]c2=S)cc1	-1.3	0.0	0.0	53.7*
O=C(Nc1cc(Cl)ccc1-n1cncn1)c1cc(S(=O)(=O)N2CCOCC2)ccc1F	-0.1	-14.2	7.6	5.2
COc1ccc2cc(C(=O)N/N=C/c3cc(OC)c(OC)c(OC)c3)[nH]c2c1	-1.6	16.8	3.9	49.3*
Cn1cccc1/C=N/n1c(-c2ccccc2)n[nH]c1=S	-4.2	7.9	-3.8	33.3*
COCCN1C=C(C(=O)OC)C(c2ccccc2C(F)(F)F)C(C(=O)OC)=C1	-94.5	-167.4	154.9*	9.0
Cn1c(C(=O)N2CCOCC2)cc2c(=O)n3ccccc3nc21	-416.2	-382.9	+	26.5
Cc1c(NC(=S)N/N=C/C=C/c2ccc([N+](=O)[O-])cc2)c(=O)n(-c2ccccc2)n1C	3.7	14.3	3.6	31.8*
Cc1cc(Br)ccc1Nc1nc(N)nc(N)c1N=O	/	16.8	5.3	32.5*
CC1(C(=O)Nc2cccc3ccccc23)CCN1C(=O)C1(c2ccccc2)CCCC1 (centres undefined)	/	6.3	5.9	3.5
CN(c1cccnc1)c1ccc(NC(=O)Cc2c[nH]c3ccccc23)cc1-c1ccc(F)c(F)c1	/	1.4	/	/
CC(=O)Nc1ccc(S(=O)(=O)N(CC(=O)Nc2cc(C)on2)Cc2ccc(F)cc2)cc1	2.4	-3.9	3.4	3.9
CC1(C(=O)NS(=O)(=O)c2cccs2)CCN1C(=O)C1CCCCC1 (centres undefined)	/	5.6	0.7	15.0
CCCc1cc(=O)oc2c3c(cc(OCC(=O)N4CCC(C(=O)O)CC4)c12)OC(C)(C)CC3	/	-234.2	+	20.1
O=C(CCS(=O)(=O)c1ccccc1)Nc1ccc(-c2nc3ccccc3s2)cc1	3.3	-24.7	30.5*	7.3
Cc1ccc2ccc3cccc4ccc1c2c34	/	-6.5	4.1	11.8
O=C(O)C1CCCC[C@H]1C(=O)Nc1ncc([N+](=O)[O-])s1 (some centres undefined)	/	5.6	-0.7	30.9*
Cc1cc(N/N=C/c2ccc(O)cc2O)nc(N2CCOCC2)n1	-2.9	14.2	-7.7	69.1*
CCCc1cc(=O)oc2cc(C)cc(OCC(=O)N[C@@H](CSCc3ccccc3)C(=O)O)c12	-3.4	-3.1	39.2*	6.2
O=C(NCCCN1CCN(c2cccc(Cl)c2)CC1)c1ccc(N2CCCC2=O)cc1	-0.3	-3.7	-2.0	3.2
CCOc1cccc2sc(Nc3nc4ccc(NC(C)=O)cc4s3)nc12	1.6	-60.3	119.1*	39.1*
COc1cccc(-c2cc(C(F)(F)F)n3nc(N)nc3n2)c1	0.3	5.8	5.0	36.3*
CC(=O)Nc1cc2c(c([N+](=O)[O-])c1C)C(C)(C)CC2(C)C	/	-4.5	2.4	10.5
COc1cc(C(=O)NC(=S)NNC(=O)c2ccc3c(c2)OCO3)cc(OC)c1OC	1.1	0.9	-0.3	32.4*
CNCC(O)CN(c1ccccc1)c1ccccc1 (centres undefined)	40.5*	10.9	4.0	-11.2
SMILES	RecA splice inh	CCHF vOTU inh	Mtb FBA inh	GDH-TPI counter
CC1(C)CC(Cc2cccc(C(F)(F)F)c2)N(C(=O)OC(C)(C)C)C1 (centres undefined)	/	-1.2	0.9	-12.3
COc1ccc2nc(Nc3sc4c(c3C(N)=O)CCCC4)sc2c1	/	-0.1	-0.5	5.2
C=C(C)COc1ccc2c(C)c(CCC(=O)NC3CC3)c(=O)oc2c1	-2.1	-95.6	+	17.6
CCOC(=O)c1ccc(N2C(=O)c3n[nH]c(C)c3C2c2cccnc2)cc1 (centres undefined)	-3.3	5.0	0.7	0.9
COc1ccc(-c2cc3ccc(O)cc3oc2=O)cc1OC	i	-253.0	118.8*	7.6
O=C(CN(C(=O)OCC1c2ccccc2-c2ccccc21)[C@@H](Cc1ccccc1)C(=O)O)OCc1ccc(C(=O)NCc2ccccc2)cc1	/	23.6	/	/
CCC(=O)Nc1nc2ccc(NC(C)=O)cc2s1	/	9.0	-4.1	0.9
CCN(CC(=O)NCCN1CCOCC1)S(=O)(=O)c1ccc(F)cc1	1.0	-4.0	4.8	5.2
C=CCN1N=C(/C=C/c2ccc(OC)cc2)CCC1=O	-2.6	0.9	-0.6	34.0*
C=CCc1c(O)c(CC)cc2c(C)cc(=O)oc12	-100.1	-339.6	+	10.6
NC(N)=Nc1ccc(C=C2C=Cc3ccccc32)cc1	/	4.0	-1.9	28.0
CCOC(=O)N/N=C\C=C\c1ccc2c(c1)OCO2	-2.7	-3.1	3.3	36.6*
CC(C)(C)c1ccc(/C=N/Nc2ccc(C(=O)O)cc2)cc1	8.7	14.1	-2.7	42.3*
CCOc1ccccc1N(C)C(=O)c1cc2c(=O)n(CC)c3ccccc3c2s1	8.6	10.1	4.0	41.6*
COC(=O)C1=CNC=C(C(=O)OC)C1c1cccc(OC)c1	-45.2	-215.6	195.4*	4.3
Cc1nn(C)cc1NC(=O)C[C@H]1CC[C@H]2[C@@H](COc3ccc(NC(=O)Nc4ccccc4)cc3C(=O)N2C)O1	/	-3.4	/	/
COC(=O)C1=CNC=C(C(=O)OC)C1c1ccc(Cl)cc1	-22.1	-231.2	+	6.2
O=C(c1cnn2c(C(F)(F)F)cc(-c3cccs3)nc12)N1CCCC1	-47.9	-14.8	7.0	7.5
CCCCCCNC(=O)C1CSCCS(=O)(=O)N1Cc1ccc(OC)cc1 (centres undefined)	/	-5.5	/	/
Cn1c(=O)c2c(nc(N/N=C/c3ccco3)n2C)n(C)c1=O	-1.8	7.2	1.3	56.1*
O=c1nc2scc(-c3ccccc3)n2c2ccccc12	-5.5	-9.6	4.7	35.8*
CSC(=S)N/N=C/c1ccc(N(C)C)cc1	-4.4	4.6	-0.1	9.7
CN(Cc1ccccc1)C(=O)c1ccc(NC(=O)Cc2ccc(NC(=O)C3CCCN(C(=O)C4CCCC4)C3)cc2)cc1 (centres undefined)	/	-0.5	0.7	1.0
Cc1cc(N2CCOCC2)nc2ccc(NC(=O)CCC(=O)N3CCN(c4ccccc4)CC3)cc12	-3.8	10.1	14.3	0.7
O=C(Nc1nc2c(F)cccc2s1)c1ccco1	-1.3	3.4	5.9	35.6*
SMILES	RecA splice inh	CCHF vOTU inh	Mtb FBA inh	GDH-TPI counter
O=C(O)/C=C/c1ccc(S(=O)(=O)Nc2ccccc2C(=O)Nc2ccc(F)cc2)cc1	0.7	9.2	-2.0	14.9
O=c1oc2cc(O)ccc2c2c1CCCC2	-16.7	-315.3	+	7.4
O=C(NCc1cccnc1)/C(=C\c1ccc(-c2ccc(Cl)c(Cl)c2)o1)S(=O)(=O)c1ccccc1	24.5	-2.0	0.5	31.3*
N#C/C(=C\c1ccc(O)cc1)C(=O)O	/	12.7	-1.2	34.7*!
CN(C)c1ccc(/C=N/n2c(C3CCCCC3)n[nH]c2=S)cc1	-0.1	10.7	0.8	35.7*
O=C1CSCc2nc3ccccc3n21	/	-4.2	4.1	16.4
CC(C)c1ccc(C(=O)COC(=O)C(O)c2ccccc2)cc1 (centres undefined)	/	4.2	-2.1	4.8
COc1cc2c(cc1OC)C(C)=NC1(CCCCC1)C2	-9.9	-191.1	185.7*	14.7
